PubChem BioAssay (NCI)
Compounds without any hit were thinned out: in the full panel of roughly 79,000, 15% have a hit. Calls of active or inactive are those of the source. Rule as the data show it: active = growth inhibition above about 70%; inactive = the rest.

What was measured:
[1] = NCI Yeast Anticancer Drug Screen. Data for the rad52 strain (AID 147);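 also: 0% = growth of vehicle-treated control cultures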; conditions: S. cerevisiae rad52 mutant growth inhibition, active compounds read high
Procedure, shortened: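 Compounds are applied to a genetically defined yeast strain lacking normal DNA damage repair, and inhibition of growth is expressed relative to cultures given vehicle only.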

[2] = NCI Yeast Anticancer Drug Screen. Data for the wt1 strain (AID 149);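 also: 0% = growth of vehicle-treated wt1 cultures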; conditions: S. cerevisiae wt1 strain (SPY 50644) growth inhibition, active compounds read high
Procedure, shortened: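 Vehicle-normalised growth inhibition; strain wt1; compound exposure.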

[3] = NCI Yeast Anticancer Drug Screen. Data for the rad50EPP+ strain (AID 151);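 also: 0% = growth of vehicle-treated control cultures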; conditions: S. cerevisiae rad50 mutant strain, active compounds read high
Procedure, shortened: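 Compounds were applied to the rad50EPP+ yeast strain, which bears a defined DNA repair alteration, and growth inhibition was determined relative to vehicle-treated cultures.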

[4] = NCI Yeast Anticancer Drug Screen. Data for the mgt1 strain (AID 153); conditions: S. cerevisiae mgt1 mutant growth inhibition, active compounds read high
Procedure, shortened: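 Strain: mgt1 yeast, one of a set carrying defined DNA damage repair or cell cycle control alterations. Compound-treated growth compared with vehicle.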

[5] = NCI Yeast Anticancer Drug Screen. Data for the rad50 strain (AID 155);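 also: 0% = growth of vehicle-only cultures of the same strain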; conditions: S. cerevisiae rad50 strain growth inhibition, active compounds read high
Procedure, shortened: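 A DNA repair-deficient yeast mutant serves as the test organism; compound-induced growth inhibition is calculated against vehicle-treated cells.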

[6] = NCI Yeast Anticancer Drug Screen. Data for the mec2-1 strain (AID 157); conditions: S. cerevisiae mec2-1 strain, active compounds read high
Procedure, shortened: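 Strain: mec2-1 (DNA repair/cell cycle alteration). Compound exposure, then growth measured; inhibition expressed relative to vehicle.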

[7] = NCI Yeast Anticancer Drug Screen. Data for the rad14 strain (AID 159);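 also: 0% = growth of vehicle-treated control cultures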; conditions: S. cerevisiae rad14 strain growth inhibition, active compounds read high
Procedure, shortened: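 Vehicle-treated cultures served as the baseline for growth inhibition of a DNA repair-mutant yeast strain exposed to each compound.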

[8] = NCI Yeast Anticancer Drug Screen. Data for the sgs1 mgt1 strain (AID 161);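 also: 0% = growth of cultures given vehicle only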; conditions: S. cerevisiae sgs1 mgt1 strain, active compounds read high
Procedure, shortened: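 Inhibition of yeast growth, normalised to vehicle-treated controls, is reported for a strain bearing genetic alterations in DNA damage repair.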

[9] = NCI Yeast Anticancer Drug Screen. Data for the CLN2oe strain (AID 163);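 also: 0% = growth of vehicle-only control cultures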; conditions: S. cerevisiae CLN2oe strain, active compounds read high
Procedure, shortened: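 Growth of a genetically modified yeast strain is measured after compound exposure and compared with cultures given vehicle alone.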

[10] = NCI Yeast Anticancer Drug Screen. Data for the cln2 rad14 strain (AID 165);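 also: 0% = growth equal to vehicle treated cultures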; conditions: S. cerevisiae cln2 rad14 strain, active compounds read high
Procedure, shortened: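 Compounds are applied to the cln2 rad14 yeast strain, and growth is then compared with that of vehicle-treated cultures to give inhibition.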

[11] = NCI Yeast Anticancer Drug Screen. Data for the bub3 strain (AID 167); conditions: S. cerevisiae bub3 mutant strain, active compounds read high
Procedure, shortened: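 Inhibition values come from growth of compound-treated mutant yeast normalised to vehicle-treated controls.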

[12] = NCI Yeast Anticancer Drug Screen. Data for the wt2 strain (AID 169);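 also: 0% = growth of vehicle-treated yeast cultures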; conditions: S. cerevisiae wt2 strain growth inhibition, active compounds read high
Procedure, shortened: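 This strain belongs to a panel of yeast strains with defined genetic alterations in DNA damage repair or cell cycle control. Compounds are applied, and growth inhibition is measured against vehicle-treated cultures.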

[13] = NCI Yeast Anticancer Drug Screen. Data for the mlh1 strain (AID 171);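 also: 0% = growth of vehicle-treated control cultures of the same strain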; conditions: S. cerevisiae mlh1 strain growth inhibition, active compounds read high
Procedure, shortened: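 Growth of the mutant yeast strain after compound exposure, expressed as inhibition relative to vehicle-only controls.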

[14] = NCI Yeast Anticancer Drug Screen. Data for the sgs1 strain (AID 173);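 also: 0% = growth of vehicle-only control cultures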; conditions: S. cerevisiae sgs1 mutant, active compounds read high
Procedure, shortened: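 Growth of a yeast strain bearing a defined genetic alteration is measured after compound treatment. Inhibition is expressed relative to vehicle-only controls.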

[15] = NCI Yeast Anticancer Drug Screen. Data for the mlh1 rad18 strain (AID 175); conditions: S. cerevisiae mlh1 rad18 strain growth inhibition, active compounds read high
Procedure, shortened: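 Read-out is yeast growth inhibition, calculated against vehicle-only controls. The compound was applied to a strain engineered with DNA damage repair alterations.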

[16] = NCI Yeast Anticancer Drug Screen. Data for the rad18 strain (AID 177); conditions: S. cerevisiae rad18 mutant growth inhibition, active compounds read high
Procedure, shortened: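 Growth of the mutant yeast strain after compound exposure, normalised to vehicle-only cultures.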

[17] = at 5.0 µM (retest, dose inferred, filed as 0.5)
[18] = at 50.0 µM (retest, dose inferred, filed as 5.0)

Measured: growth inhibition

C[C@]12CCC3[C@@H](CC[C@@H]4c5nonc5CC[C@]34C)C1CCC2=O (stereo partly specified)
active: [1]; at 33.0 µM 82% | [1]; at 100.0 µM 85% | [4]; at 33.0 µM 84% | [4]; at 100.0 µM 90% | [5]; at 33.0 µM 80% | [5]; at 50.0 µM 87.3% | [5]; at 100.0 µM 87% | [6]; at 100.0 µM 79% | [7]; at 33.0 µM 87% | [7]; at 100.0 µM 90% | [8]; at 50.0 µM 87.6% | [11]; at 50.0 µM 78.2% | [11]; at 100.0 µM 72% | [12]; at 33.0 µM 83% | [12]; at 100.0 µM 83% | [13]; at 33.0 µM 80% | [13]; at 100.0 µM 86% | [14]; at 33.0 µM 92% | [14]; at 100.0 µM 93% | [15]; at 50.0 µM 80.8% | [16]; at 33.0 µM 78% | [16]; at 100.0 µM 83%
inactive: [1]; at 1.2 µM 13% | [1]; at 3.7 µM 22% | [1]; at 11.0 µM 52% | [2]; at 1.2 µM 0% | [2]; at 3.7 µM -1% | [2]; at 11.0 µM 8% | [2]; at 33.0 µM 38% | [2]; at 100.0 µM 65% | [3]; at 1.2 µM 4% | [3]; at 3.7 µM 7% | [3]; at 11.0 µM 16% | [3]; at 33.0 µM 29% | [3]; at 100.0 µM 24% | [4]; at 1.2 µM 20% | [4]; at 3.7 µM 29% | [4]; at 11.0 µM 52% | [5]; at 1.2 µM 14% | [5]; at 3.7 µM 18% | [5]; [17] 27% | [5]; at 11.0 µM 65% | [5]; [18] 67% | [6]; at 1.2 µM 6% | [6]; at 3.7 µM 3% | [6]; [17] 15% | [6]; at 11.0 µM 29% | [6]; at 33.0 µM 54% | [6]; [18] -11% | [6]; at 50.0 µM 47.6% | [7]; at 1.2 µM 40% | [7]; at 3.7 µM 40% | [7]; at 11.0 µM 55% | [8]; [17] 33% | [8]; [18] 69% | [9]; at 1.2 µM 38% | [9]; at 3.7 µM 41% | [9]; at 11.0 µM 48% | [9]; at 33.0 µM 47% | [9]; at 100.0 µM 51% | [10]; [17] 39% | [10]; [18] 54% | [10]; at 50.0 µM 67.7% | [11]; at 1.2 µM 16% | [11]; at 3.7 µM 19% | [11]; [17] -11% | [11]; at 11.0 µM 38% | [11]; at 33.0 µM 61% | [11]; [18] 59% | [12]; at 1.2 µM 3% | [12]; at 3.7 µM 2% | [12]; at 11.0 µM 32% | [13]; at 1.2 µM 8% | [13]; at 3.7 µM 11% | [13]; at 11.0 µM 29% | [14]; at 1.2 µM 19% | [14]; at 3.7 µM 26% | [14]; at 11.0 µM 66% | [15]; [17] 37% | [15]; [18] 63% | [16]; at 1.2 µM 24% | [16]; at 3.7 µM 22% | [16]; at 11.0 µM 50%

Oc1cccnc1[Se]
inactive: [1]; at 1.2 µM 4% | [1]; at 3.7 µM 7% | [1]; at 11.0 µM 55% | [2]; at 1.2 µM -2% | [2]; at 3.7 µM -3% | [2]; at 11.0 µM -4% | [2]; at 33.0 µM 46% | [3]; at 1.2 µM 1% | [3]; at 3.7 µM 9% | [3]; at 11.0 µM 33% | [4]; at 1.2 µM -4% | [4]; at 3.7 µM -3% | [4]; at 11.0 µM -2% | [4]; at 33.0 µM 68% | [5]; at 1.2 µM 2% | [5]; at 3.7 µM 6% | [5]; [17] -15% | [5]; at 11.0 µM 60% | [5]; [18] 55% | [6]; at 1.2 µM -3% | [6]; at 3.7 µM -5% | [6]; [17] -2% | [6]; at 11.0 µM -3% | [6]; at 33.0 µM 38% | [6]; [18] -10% | [7]; at 1.2 µM 1% | [7]; at 3.7 µM 1% | [7]; at 11.0 µM 5% | [8]; [17] -10% | [8]; [18] 4% | [9]; at 1.2 µM -3% | [9]; at 3.7 µM 3% | [9]; at 11.0 µM -8% | [9]; at 33.0 µM 2% | [9]; at 100.0 µM 37% | [10]; [17] 7% | [10]; [18] 6% | [11]; at 1.2 µM -6% | [11]; at 3.7 µM -7% | [11]; [17] -21% | [11]; at 11.0 µM -13% | [11]; at 33.0 µM -5% | [11]; [18] -18% | [11]; at 100.0 µM 63% | [12]; at 1.2 µM -5% | [12]; at 3.7 µM -9% | [12]; at 11.0 µM -15% | [13]; at 1.2 µM -2% | [13]; at 3.7 µM 2% | [13]; at 11.0 µM 11% | [14]; at 1.2 µM -1% | [14]; at 3.7 µM 21% | [14]; at 11.0 µM 11% | [15]; [17] 7% | [15]; [18] 59% | [16]; at 1.2 µM -2% | [16]; at 3.7 µM 3% | [16]; at 11.0 µM 20%
active: [1]; at 33.0 µM 99% | [1]; at 100.0 µM 99% | [2]; at 100.0 µM 99% | [3]; at 33.0 µM 74% | [3]; at 100.0 µM 96% | [4]; at 100.0 µM 99% | [5]; at 33.0 µM 98% | [5]; at 50.0 µM 99% | [5]; at 100.0 µM 99% | [6]; at 50.0 µM 97.5% | [6]; at 100.0 µM 98% | [7]; at 33.0 µM 95% | [7]; at 100.0 µM 99% | [8]; at 50.0 µM 95.3% | [10]; at 50.0 µM 99% | [11]; at 50.0 µM 99.2% | [12]; at 33.0 µM 97% | [12]; at 100.0 µM 99% | [13]; at 33.0 µM 98% | [13]; at 100.0 µM 99% | [14]; at 33.0 µM 98% | [14]; at 100.0 µM 99% | [15]; at 50.0 µM 98% | [16]; at 33.0 µM 94% | [16]; at 100.0 µM 99%
